Test results published in PubChem BioAssay (NCATS).
Results filed as inconclusive are left out. Unless noted, calls follow the shape of the dose curve; as a rule, active = well fitted curve in either direction with a large enough effect (not every such curve was filed as active); inconclusive = small, poorly fitted or top-dose-only effect, or another doubt; inactive = flat fitted curve, though single readings scatter.

Key:
[1] = AP1 Signaling Pathway (AID 357); details: ME-180 AP-1-bla reporter, EGF-induced, beta-lactamase ratio, 5 h; at 17.2 µM (top of the series) unless noted; also: % is scaled to controls: 0 for no effect and ±100 for the full control effect
How it was run: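 In this screen, ME-180 cells in Opti-MEM with 0.5% dialyzed FBS received EC50 EGF and compound titrations for 5 h. AP-1 reporter beta-lactamase was detected via CCF4 ratio, giving AC50 for positive and negative modulators.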

[2] = NFAT Signaling Pathway (AID 444); details: Jurkat NFAT-bla M1, carbachol, beta-lactamase ratio, 5 h; at 17.2 µM (top of the series) unless noted;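 also: carbachol stimulus at about its EC50 of 1 µM final; % is scaled to controls: 0 for no effect and ±100 for the full control effect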
How it was run: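 Jurkat cells with NFAT-driven β-lactamase reporter and co-expressed M1 receptor, stimulated with carbachol (final 1 uM, ~EC50), compound titration, 5 h at 37 °C. CCF4 loaded 1 h at RT; 460/530 nm ratio gave %activity and AC50.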

[3] = Stat Signaling Pathway (AID 446); details: ME-180 SIE beta-lactamase reporter, IL-6 stimulated, 5 h; at 17.2 µM (top of the series) unless noted;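 also: ME-180 cervical cancer cells given 40 pM IL-6 alongside compound; SIE-controlled beta-lactamase reporter measured as 460/530 nm FRET emission ratio; % is scaled to controls: 0 for no effect and ±100 for the full control effect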
How it was run: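 Screening format detects activators and inhibitors alike: ME-180 SIE-bla cells stimulated at 40 pM IL-6 for 5 hrs with compound, then dual-emission beta-lactamase read at 405 nm excitation.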

[4] = biological target: Glucocorticoid receptor (Homo sapiens) (UniProt P04150); assay: GR-GFP Redistribution (AID 450;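 active = compounds whose dose series gives a full or clear partial fitted curve of increased nuclear translocation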; also: potency is read from the fitted curve at half-maximal effect)
Glucocorticoid receptor (Homo sapiens), sequence (P04150 whole entry, looked up): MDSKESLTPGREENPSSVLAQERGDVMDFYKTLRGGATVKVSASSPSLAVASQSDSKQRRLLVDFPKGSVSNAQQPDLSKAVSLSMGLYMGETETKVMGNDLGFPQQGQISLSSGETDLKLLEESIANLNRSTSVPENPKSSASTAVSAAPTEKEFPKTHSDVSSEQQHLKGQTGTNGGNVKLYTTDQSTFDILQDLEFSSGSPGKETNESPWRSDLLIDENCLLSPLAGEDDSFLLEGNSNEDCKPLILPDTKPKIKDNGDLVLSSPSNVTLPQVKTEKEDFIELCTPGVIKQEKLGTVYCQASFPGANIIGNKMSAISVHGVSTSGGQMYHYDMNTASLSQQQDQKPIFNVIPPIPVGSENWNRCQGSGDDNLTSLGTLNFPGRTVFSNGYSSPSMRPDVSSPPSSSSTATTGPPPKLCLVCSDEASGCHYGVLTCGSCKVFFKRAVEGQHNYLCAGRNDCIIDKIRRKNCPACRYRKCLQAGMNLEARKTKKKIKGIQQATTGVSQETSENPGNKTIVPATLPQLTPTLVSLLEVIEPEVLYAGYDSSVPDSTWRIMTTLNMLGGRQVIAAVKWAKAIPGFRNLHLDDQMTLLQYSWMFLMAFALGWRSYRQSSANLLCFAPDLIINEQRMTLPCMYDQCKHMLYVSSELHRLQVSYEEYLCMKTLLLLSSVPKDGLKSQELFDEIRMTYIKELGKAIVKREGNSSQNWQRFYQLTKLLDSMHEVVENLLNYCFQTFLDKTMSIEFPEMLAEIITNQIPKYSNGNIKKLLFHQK

CCOC(=O)Cn1c(SC)nc2sc3c(c2c1=O)CC(C)(C)OC3
inactive: activity change, negative = inhibition [1] 3.62% | activity change, negative = inhibition [2] 10.2% | activity, negative = inhibition [3] -3.19% | Potency [4] > 20.6 µM

CCCOc1ccc(C2NC(=O)NC2=O)cc1 (stereo not given)
inactive: activity change, negative = inhibition [1] 5.97% | activity change, negative = inhibition [2] 9.35% | activity, negative = inhibition [3] -1.78% | Potency [4] > 20.6 µM

CC(NC(=O)c1ccc(=O)oc1)c1ccccc1 (stereo not given)
inactive: activity change, negative = inhibition [1] 8.92% | activity change, negative = inhibition [2] 0.391% | activity, negative = inhibition [3] 6.96% | Potency [4] > 20.6 µM

CCCCNC(=O)N1CCOCCOCCN(C(=O)NCCCC)CCOCCOCC1
inactive: activity change, negative = inhibition [1] 3.89% | activity change, negative = inhibition [2] 5.69% | activity, negative = inhibition [3] -1.16% | Potency [4] > 20.6 µM

COC(=O)CNc1nc(-c2cccnc2)nc2ccccc12
inactive: activity change, negative = inhibition [1] -12.5% | activity change, negative = inhibition [2] -5.87% | activity, negative = inhibition [3] -8.59% | Potency [4] > 20.6 µM

O=C(c1coc(=O)c(Br)c1)N1CCOCC1
inactive: activity change, negative = inhibition [1] 6.25% | activity change, negative = inhibition [2] 21.3% | activity, negative = inhibition [3] 1.69% | Potency [4] > 20.6 µM

c1coc(-c2nnc3sc(C4CCCCC4)nn23)c1
inactive: activity change, negative = inhibition [1] -14.7% | activity change, negative = inhibition [2] -19.5% | activity, negative = inhibition [3] 6.55% | Potency [4] > 20.6 µM

COc1ccc(C(=O)c2ccc(N3CCOCC3)cc2)c(OC)c1
inactive: activity change, negative = inhibition [1] -17.3% | activity change, negative = inhibition [2] 13.3% | activity, negative = inhibition [3] 1.25% | Potency [4] > 20.6 µM

Cc1nc2sc(C#N)c(N)c2c2c1CCCC2
inactive: activity change, negative = inhibition [1] -15.7% | activity change, negative = inhibition [2] -7.96% | activity, negative = inhibition [3] -6.2% | Potency [4] > 20.6 µM

CC(C)CC(C(=O)O)C(C)CC(=O)Nc1ccn(-c2ccccc2)n1 (stereo not given)
inactive: activity change, negative = inhibition [1] -9.05% | activity change, negative = inhibition [2] 6.76% | activity, negative = inhibition [3] 7.28% | Potency [4] > 20.6 µM

CC(=O)N(Cc1ccccc1)c1ccc(C(=O)O)cc1
inactive: activity change, negative = inhibition [1] 1.39% | activity change, negative = inhibition [2] -12.1% | activity, negative = inhibition [3] 13.1% | Potency [4] > 20.6 µM

COCCN(C(=O)Nc1ccccc1)c1ccccc1C
inactive: activity change, negative = inhibition [1] -9.46% | activity change, negative = inhibition [2] -0.712% | activity, negative = inhibition [3] 6.32% | Potency [4] > 20.6 µM

Cc1ccc(C(=O)NCC(C)(C)O)cc1
inactive: activity change, negative = inhibition [1] 9.77% | activity change, negative = inhibition [2] -4.7% | activity, negative = inhibition [3] 12.1% | Potency [4] > 20.6 µM

COCCn1c(SCc2c(F)cccc2Cl)nc2c1c(=O)[nH]c(=O)n2C
inactive: activity change, negative = inhibition [1] -17.8% | activity change, negative = inhibition [2] -0.711% | activity, negative = inhibition [3] -1.06% | Potency [4] > 20.6 µM

Cc1c(CCC#N)c(N2CCCCC2)n2c(nc3ccccc32)c1C#N
inactive: activity change, negative = inhibition [1] -4.98% | activity change, negative = inhibition [2] -11.4% | activity, negative = inhibition [3] 10.9% | Potency [4] > 20.6 µM

COC(=O)C1=C(C)N=C2SC(C)C(=O)N2C1/C=C/c1ccccc1OC (stereo not given)
inactive: activity change, negative = inhibition [1] 2.3% | activity change, negative = inhibition [2] -16.8% | activity, negative = inhibition [3] -6.43% | Potency [4] > 20.6 µM

COc1ccc(OC)c(C2=Nn3c(nnc3-c3ccco3)SC2)c1
inactive: activity change, negative = inhibition [1] -13.7% | activity change, negative = inhibition [2] 24.6% | activity, negative = inhibition [3] -6.07% | Potency [4] > 20.6 µM

CCCOc1ccc(N2C(=O)CC(N(Cc3ccc(S(N)(=O)=O)cc3)C(=O)CC)C2=O)cc1 (stereo not given)
inactive: activity change, negative = inhibition [1] -6.51% | activity change, negative = inhibition [2] 20.1% | activity, negative = inhibition [3] 11.7% | Potency [4] > 20.6 µM

COC(=O)c1cc(OC)c(OC)cc1N
inactive: activity change, negative = inhibition [1] 0.8% | activity change, negative = inhibition [2] 0.905% | activity, negative = inhibition [3] -0.00836% | Potency [4] > 20.6 µM

Nc1nonc1-c1noc(N2CCOCC2)n1
inactive: activity change, negative = inhibition [1] 4.65% | activity change, negative = inhibition [2] -8.54% | activity, negative = inhibition [3] -2.07% | Potency [4] > 20.6 µM

CCOc1ccccc1C(=O)NCCCCCC(=O)O
inactive: activity change, negative = inhibition [1] -1.91% | activity change, negative = inhibition [2] 2.57% | activity, negative = inhibition [3] 6.07% | Potency [4] > 20.6 µM

COc1ccc2[nH]cc(C(=O)CN(C)CCc3ccc(OC)c(OC)c3)c2c1
inactive: activity change, negative = inhibition [1] -10.3% | activity change, negative = inhibition [2] 11.6% | activity, negative = inhibition [3] 6.57% | Potency [4] > 20.6 µM

O=C1CC(c2ccccc2)NC(=O)N1 (stereo not given)
inactive: activity change, negative = inhibition [1] 8.17% | activity change, negative = inhibition [2] -2.15% | activity, negative = inhibition [3] -0.378% | Potency [4] > 20.6 µM

C(=N\n1cnnc1)/c1cccc(Oc2ccccc2)c1
inactive: activity change, negative = inhibition [1] -3.86% | activity change, negative = inhibition [2] -2.39% | activity, negative = inhibition [3] -17.8% | Potency [4] > 20.6 µM

O=S(=O)(c1ccccc1)N(CC(O)CN1CCCCC1)c1ccccc1 (stereo not given)
inactive: activity change, negative = inhibition [1] -4.48% | activity change, negative = inhibition [2] -23% | activity, negative = inhibition [3] 3.01% | Potency [4] > 20.6 µM
